Source: PubChem BioAssay (NCI)
Compounds without any hit were thinned out: in the full panel of roughly 79,000, 15% have a hit. A number with no mark means an inactive call. Active and inactive are the calls of the source. Rule as the data show it: active = growth inhibition above about 70%; inactive = the rest.

Legend:
[1] = NCI Yeast Anticancer Drug Screen. Data for the rad50 strain (AID 155);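 also: 0% = growth of vehicle-only cultures of the same strain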; conditions: S. cerevisiae rad50 strain growth inhibition; at 50.0 µM; hits give high values
Method in brief: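 DNA repair mutant yeast, compound exposure, growth read-out; inhibition is taken relative to vehicle.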

[2] = NCI Yeast Anticancer Drug Screen. Data for the mec2-1 strain (AID 157); conditions: S. cerevisiae mec2-1 strain, at 50.0 µM, hits give high values
Method in brief: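 Vehicle-treated cultures served as reference for growth inhibition of compound-exposed mec2-1 yeast.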

[3] = NCI Yeast Anticancer Drug Screen. Data for the sgs1 mgt1 strain (AID 161);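 also: 0% = growth of cultures given vehicle only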; conditions: S. cerevisiae sgs1 mgt1 strain, at 50.0 µM, hits give high values
Method in brief: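 Genetically altered yeast, compound exposure, growth inhibition relative to vehicle.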

[4] = NCI Yeast Anticancer Drug Screen. Data for the cln2 rad14 strain (AID 165);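 also: 0% = growth equal to vehicle treated cultures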; conditions: S. cerevisiae cln2 rad14 strain, at 50.0 µM, hits give high values
Method in brief: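 Each compound was tested on cln2 rad14 yeast. Inhibition of growth was calculated against vehicle-exposed controls.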

[5] = NCI Yeast Anticancer Drug Screen. Data for the bub3 strain (AID 167); conditions: S. cerevisiae bub3 mutant strain, at 50.0 µM, hits give high values
Method in brief: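 In this screen, a yeast mutant lacking normal mitotic checkpoint function is challenged with compound. Relative growth versus vehicle gives the inhibition value.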

[6] = NCI Yeast Anticancer Drug Screen. Data for the mlh1 rad18 strain (AID 175); conditions: S. cerevisiae mlh1 rad18 strain growth inhibition; at 50.0 µM; hits give high values
Method in brief: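 Vehicle-treated cultures served as the reference for growth inhibition in a yeast strain carrying DNA damage repair alterations exposed to each compound.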

Row | Structure (SMILES) | growth inhibition [1] | growth inhibition [2] | growth inhibition [3] | growth inhibition [4] [%] | growth inhibition [5] [%] | growth inhibition [6]
1 | O=[N+]([O-])c1ccc(-c2ccccc2CO)cc1 | -9.55% | -10.2% | -25.6% | -33.5 | -6.95 | -26.6%
2 | CN(C)CCNC(=O)c1ccc(NC(=O)c2nc([N+](=O)[O-])cn2C)cc1 | -14.2% | 10.6% | 4.9% | -22.6 | -8.5 | -31.6%
3 | CC(=O)OC[C@@H](OC(C)=O)[C@@H](OC(C)=O)[C@H]1OC[C@@H]2C[C@H]([C@H]1OC(C)=O)N(Cc1ccccc1)O2 | -18.9% | -13.8% | -7.75% | 4.25 | -9.8 | -0.3%
4 | CC(=O)N[C@@H]1CCC[C@H](NC(C)=O)C1 | -9.75% | -44.4% | -12.7% | -17.1 | 12.7 | -23.9%
5 | COc1ccc(NC(C)=O)c([N+](=O)[O-])c1 | 23.3% | 0.25% | 19.3% | 16.3 | -8.35 | 6.3%
6 | O=C(O)CNCc1ccccc1 | 2.85% | 22.5% | 14.6% | -4.45 | 16.4 | -15.3%
7 | CCCNC1CC(n2cc(C)c(=O)[nH]c2=O)OC1CO (stereo unspecified) | -11.4% | -7.85% | -25.3% | -14.7 | -31.8 | -26.8%
8 | c1ccc(-c2oc3ccc4ccccc4c3c2-c2ccc(OCCN3CCCC3)cc2)cc1 | 75.8% (active) | 58.4% | 66.8% | 61.2 | 51.4 | 61.5%
9 | CC(=O)OC(C)C(=O)OCC1OC(OC(=O)C(C)OC(C)=O)C(OC(=O)C(C)OC(C)=O)C(OC(=O)C(C)OC(C)=O)C1OC(=O)C(C)OC(C)=O (stereo unspecified) | 7.6% | -13.8% | -10.6% | -42.4 | -12.1 | 7.95%
10 | CC(C)N(C(=S)[S-])C(C)C.CC(C)N(C(=S)[S-])C(C)C.[Zn] | 96.8% (active) | 96.8% (active) | 97.8% (active) | 24.1 | 59.5 | 97% (active)
11 | c1ccc2c(c1)Cc1ccccc1-2 | 1.5% | -17.2% | -10.6% | -19.5 | -20.9 | -19.1%
12 | COC(=O)[C@H](Cc1c[nH]c2ccccc12)NP(=O)(OCCC#N)OCC1OC(n2cc(C)c(=O)[nH]c2=O)CC1N=[N+]=[N-] (stereo partly specified) | -13.6% | -33.1% | -23.4% | -13.3 | -30.8 | -65%
13 | CCCCCC/C=N\OC(N)=O | 12.9% | 15.2% | -4.9% | -12.9 | 3.35 | 11.8%
14 | CCc1ccccc1NC(=O)NCC(C)C | -7.65% | -20.3% | 5.85% | -3.8 | 2.7 | -4.35%
15 | O=C(O)CN(CC(=O)O)CC(=O)O | -9.7% | -23.6% | -34.4% | -11.8 | -17.1 | 32.1%
16 | c1ccc2c(c1)ccc1c2ccc2c1cc1ccccn12 | -4.2% | 7.45% | -13.2% | -14.7 | -20.3 | 0.8%
17 | CC(=O)OCC1OC(n2c(Br)nc3c2c(=O)n(C)c(=O)n3C)C(OC(C)=O)C1OC(C)=O (stereo unspecified) | -19.9% | -1.3% | -14.3% | -7.95 | -0.95 | 0.25%
18 | CSc1cc2c(cc1[N+](=O)[O-])C(=O)c1cc(F)ccc1-2 | 8.7% | 18.1% | 4.45% | -5.5 | 3.15 | 5%
19 | CC1(C)N=C(N)N=C(N)N1c1cccc(CCC(=O)Nc2cccnc2)c1 | 19.4% | 1.4% | 5.2% | 9.05 | -4.5 | -6.3%
20 | CC(C)(C)OC(=O)c1cccc(C(=O)OC(C)(C)C)c1 | 0.6% | 41.6% | 32.2% | -9.7 | 39.1 | 17.3%
21 | CCOC(=O)/C(=C/c1ccc(C#N)cc1)N(CC)CC | -3.95% | -13.1% | -9% | 24.4 | -3.9 | -9.25%

Row | Structure (SMILES) | growth inhibition [1] | growth inhibition [2] | growth inhibition [3] | growth inhibition [4] [%] | growth inhibition [5] [%] | growth inhibition [6]
22 | CC(=O)OC[C@H]1O[C@@H](O[C@H]2[C@H](OC(C)=O)C=CO[C@@H]2COC(C)=O)C(OC(C)=O)[C@H]2OC(C)(C)O[C@H]21 (stereo partly specified) | -9% | -14.8% | -18.9% | 3.5 | 7.05 | 4.95%
23 | CN(C)CC(CN(C)C)C(=O)c1ccc(OC2OC(CO)C(O)C(O)C2O)cc1 (stereo unspecified) | -4.95% | -3.15% | -18.4% | 5.15 | -9.35 | 2.05%
24 | CCCn1c(=O)n(C)c(=O)c2c1ncn2C | -5.15% | -2.25% | 13.2% | -28.1 | 4.1 | 13.5%
25 | O=NN(CCCl)C(=S)NC1CCCCC1 | 3.25% | -0.15% | 6.35% | 7.2 | -3.6 | 47.8%
26 | Cc1cc2nc(CC(C(F)(F)F)C(F)(F)F)oc2cc1C | -21% | -13.4% | -13.2% | -4.85 | -14.4 | 34.9%
27 | Nc1nc(SC2CCCCC2)nc2c1ncn2C1OC(CO)C(O)C1O (stereo unspecified) | -49.5% | -33% | -8.15% | 0.7 | -4.75 | -13.7%
28 | CCOC(=O)C1=C(C)NC(=O)NC1c1cccc(OC)c1O (stereo unspecified) | 11% | 0.15% | 16.7% | 9.7 | 30.8 | 18.1%
29 | CCN(CC)c1ccc(N=C2C=CC(=O)C(NC(C)=O)=C2)c(C)c1 | -13.2% | -24.8% | 29.2% | -8.15 | 14.1 | 13.3%
30 | CCCCOC(=O)NC(=O)c1cc2cccc(OC)c2oc1=O | 17.1% | 21.6% | 14.4% | 14.3 | 14.8 | 10.2%
31 | CSc1cnn(-c2ccccc2)[n+]1[O-] | 3.8% | -1.3% | -7.15% | -42.5 | -1.75 | -0.85%
32 | O=C(O)c1c[nH]c2cc(OCc3ccc(Br)cc3)ccc2c1=O | 13.8% | 0.65% | -1.85% | 6.9 | 2.5 | 9.45%
33 | c1ccc2cc(C3OCC4(CCC4)CO3)ccc2c1 | 11.6% | -1.35% | 3.1% | -26.8 | 24.8 | -6.9%
34 | Cc1ccccc1C(=O)OCC(=O)c1ccc(-c2ccccc2)cc1 | -17.6% | -9.4% | -1.35% | -37.5 | 14 | -20.7%
35 | CCOC(=O)C(=O)Nc1c(N(CC)CC)n2ccccc2nc1=O | 5.75% | -22.5% | -4.15% | 6.2 | 2.6 | 13.8%
36 | CCCC(CC/C(C)=N/NC(N)=O)[N+](=O)[O-] (stereo unspecified) | -20.1% | -9.25% | 0.05% | -9.55 | 4.75 | 8.5%
37 | Cc1ccc(OS(=O)Nc2cccc(N)c2)cc1 (stereo unspecified) | -5.35% | -12.1% | -13.9% | -22.1 | -8.4 | -10.3%
38 | COc1cc(N2C(=O)CSC2=S)cc(OC)c1OC | 21.3% | 12.3% | 61.8% | 25.4 | 33.8 | 23.4%
39 | C=C(C)/C=N/NS(=O)(=O)c1ccc(C)cc1 | -14.6% | 9.65% | 6.7% | -26.1 | -18.1 | 4.9%
40 | COC1CC(NC(C)=O)C(OC(C)=O)C(C)O1 (stereo unspecified) | -1.5% | -9.6% | -5.65% | -29.2 | -7.55 | -1.4%
41 | CNC(=O)Nc1ccccc1 | 27.4% | -0.55% | -12.1% | 16.9 | -21.9 | 7.6%
